Experimental data as given in paper PMC4336329 (PLoS ONE, 2015).
Among all 310,000 compounds or so, about 14,000 (4.5%) showed an effect of 50% or more. The effect is printed as a negative number. The full list was thinned out, with strong results kept by preference.

Molecular target: human ether-à-go-go-related gene (hERG) potassium channel (human, UniProt Q12809)
Assay: primary screen, population patch clamp on CHO cells stably expressing hERG; higher = less effect of the substance
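Note: peak tail current of the secondary pulse compared with the same well before compound.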

Sequence of human ether-à-go-go-related gene (hERG) potassium channel (Q12809 whole entry, looked up): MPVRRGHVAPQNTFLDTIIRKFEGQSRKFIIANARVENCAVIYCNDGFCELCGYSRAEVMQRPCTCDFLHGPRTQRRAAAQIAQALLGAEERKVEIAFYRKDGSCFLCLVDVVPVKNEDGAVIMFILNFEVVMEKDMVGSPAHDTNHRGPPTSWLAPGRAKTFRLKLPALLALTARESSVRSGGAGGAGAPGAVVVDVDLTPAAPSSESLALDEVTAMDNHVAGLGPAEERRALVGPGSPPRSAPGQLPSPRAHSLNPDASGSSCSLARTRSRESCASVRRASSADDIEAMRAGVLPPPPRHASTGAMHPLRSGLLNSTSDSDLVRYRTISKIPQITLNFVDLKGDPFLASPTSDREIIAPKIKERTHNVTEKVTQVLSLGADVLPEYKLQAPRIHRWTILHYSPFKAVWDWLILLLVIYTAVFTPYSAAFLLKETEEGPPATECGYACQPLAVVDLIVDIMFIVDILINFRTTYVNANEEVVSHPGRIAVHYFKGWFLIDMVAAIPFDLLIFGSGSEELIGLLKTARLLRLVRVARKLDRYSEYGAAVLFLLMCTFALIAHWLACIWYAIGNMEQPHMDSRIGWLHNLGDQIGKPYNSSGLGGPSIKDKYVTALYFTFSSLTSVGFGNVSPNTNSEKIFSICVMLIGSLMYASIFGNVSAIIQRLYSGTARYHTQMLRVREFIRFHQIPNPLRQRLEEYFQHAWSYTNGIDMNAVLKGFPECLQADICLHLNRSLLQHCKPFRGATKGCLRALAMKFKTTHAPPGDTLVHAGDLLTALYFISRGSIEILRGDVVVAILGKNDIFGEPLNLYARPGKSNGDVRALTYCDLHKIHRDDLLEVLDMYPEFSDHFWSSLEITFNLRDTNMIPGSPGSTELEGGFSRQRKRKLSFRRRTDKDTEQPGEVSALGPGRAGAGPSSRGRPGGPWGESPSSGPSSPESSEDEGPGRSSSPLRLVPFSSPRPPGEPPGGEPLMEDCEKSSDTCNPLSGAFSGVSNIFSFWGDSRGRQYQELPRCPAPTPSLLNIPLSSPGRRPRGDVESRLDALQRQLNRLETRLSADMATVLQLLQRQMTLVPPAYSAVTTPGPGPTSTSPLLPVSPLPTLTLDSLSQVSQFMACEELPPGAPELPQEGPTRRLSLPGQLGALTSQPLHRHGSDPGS

SMILES	hERG current change (%, negative = inhibition) at 10uM [%]
COc1cc(C)ccc1OCCCCN1CC(C)OC(C)C1.O=C(O)C(=O)O (centres unmarked)	-9.65
COc1ccc(-n2c(-c3ccccc3Br)nc3ccccc3c2=O)cc1	-20.9
CCC(=O)NN1CCN(c2ccncc2S(=O)(=O)N2CCCCC2)CC1	5.14
COc1ccc(-n2nc(C(=O)NCC(=O)N3CCN(c4ccccc4OC)CC3)c3ccccc3c2=O)cc1OC	-34.5
O=C1CC(c2ccccc2)CC(O)=C1C=NCCN1CCN(C(=O)Nc2ccccc2)CC1 (centres unmarked)	-64.4
COc1ccc(C(=O)NC2CCC(O)CC2)cc1S(=O)(=O)NCc1ccc(Cl)cc1 (centres unmarked)	-6.07
CN1CCN(c2ccc(Cl)cc2NC(=O)c2ccc(S(=O)(=O)N(C)C)cc2)CC1	1.58
Cc1ccc(N(Cc2ccccc2)C(=O)c2ccc(S(=O)(=O)N3CCOCC3)cc2)cc1	-28.5
COc1ccc(OCC(=O)N/N=C/c2ccncc2)cc1	17.9
CC/C(=N\O)C(C)(C)/[N+]([O-])=C/c1ccc(Br)cc1	5.28
CCc1ccccc1NC(=O)C(CC)Sc1nc2cc3c(cc2c(=O)n1Cc1ccco1)OCO3 (centres unmarked)	17.1
CCn1c(SCC(=O)Nc2ccc(C)cc2)nc2nc3c(cc2c1=O)COC(C)(C)C3	-81.8
O=C1COc2ccc(S(=O)(=O)CCC(=O)N3CCN(c4cccc(Cl)c4)CC3)cc2N1	-58.4
CC1CCN(C2CC(=O)N(c3ccccc3)C2=O)CC1 (centres unmarked)	8.4
COc1ccc(-c2nnnn2C)cc1S(=O)(=O)Nc1ccc(C)cc1C	-7.53
COc1ccc(N2CCN(c3nc(=S)n(-c4ccccc4)c(C)c3C(C)=O)CC2)cc1	-9.97
O=C(c1ccccc1)N(Cc1ccc2c(c1)OCO2)Cc1nc2ccccc2c(=O)[nH]1	-15.4
COc1ccc(Br)cc1/C=N/NC(=O)CN1CCN(Cc2ccccc2)CC1	-33.1
Cc1ccc(NC(=O)Nc2c(C)n(C)n(-c3ccccc3)c2=O)cc1C	13.1
C(=C\c1ccco1)/c1nc2ccccc2[nH]1	8.91
O=C(NCCCc1nc2ccccc2[nH]1)c1cccs1	-5.12
Cc1cccc(CN2CCN(CCCc3ccccc3)CC2)c1.O=C(O)C(=O)O	-75.4
COc1ccc(CCC(=O)NNC(=O)c2ccc(F)cc2)cc1	6.02
CCOCCCn1c(SCC(=O)N2CCOCC2)nc2ccccc2c1=O	-36

SMILES	hERG current change (%, negative = inhibition) at 10uM [%]
CC(C)(C)C(=O)C[n+]1ccc(C(N)=O)cc1.[Br-]	0.811
COc1ccc(C(=O)C[n+]2cccc3cc(OC)ccc32)cc1.[Br-]	6.04
CCCCCCn1c(SCC(=O)OC)nc2c1c(=O)[nH]c(=O)n2C	-70.1
COc1ccc(C(=O)N2CCC(n3nccc3NC(=O)C3CC3)CC2)c(OC)c1OC	24.7
COC(=O)NCc1ccc(CNC(=O)OC)cc1	4.84
CCc1noc(C)c1C(=O)OCC(=O)N(CC)c1c(N)n(Cc2ccccc2)c(=O)[nH]c1=O	10.9
Cc1ccc(-c2cc(C(=O)N3CCN(c4ncccn4)CC3)c3ccccc3n2)cc1	-40.9
CCN(C(=O)c1ccc(Cl)c([N+](=O)[O-])c1)c1ccccc1	-5.95
CCN1CCN(C(c2ccc(C(F)(F)F)cc2)c2ccc3cccnc3c2O)CC1 (centres unmarked)	-25.3
COc1ccc(-n2cnnc2SCC(=O)Nc2cc(S(=O)(=O)N3CCCCC3)ccc2C)cc1	-84
COc1ccc(-n2ncc3c2CC(C)(C)CC3NC(=O)CCn2cncn2)cc1 (centres unmarked)	-42.2
Cc1occc1-c1nnc(SCc2cc(=O)n3cc(Br)ccc3n2)n1C	-47.7
COc1ccc(NC(=S)NC(C)C(c2ccccc2)N2CCOCC2)cc1 (centres unmarked)	7.52
O=C(Nc1ccccc1N1CCOCC1)c1ccc(Cl)c(S(=O)(=O)NCc2ccco2)c1	-51.8
CN(C)C(=O)COC(=O)c1ccccc1NC(=O)c1ccco1	-15.7
Cc1ccc(COc2ccsc2C(=O)NNC(N)=S)cc1	19.9
O=C(Nc1ccc2c(c1)OCO2)c1ccc(CN2CCOCC2)cc1	10.1
Cl.O=C(CCN1C(=O)c2ccccc2S1(=O)=O)N1CCN(c2ccccc2)CC1	2.96
CCN(CC)CCN(Cc1cc2ccc(C)cc2[nH]c1=O)C(=S)Nc1ccccc1C(=O)OC	-64.2
Cc1cc(NC(=O)CSCC(=O)NCc2cccc(C(F)(F)F)c2)no1	-18.7
O=C(Oc1cccc([N+](=O)[O-])c1)C1CCN(C(=O)c2ccc(F)cc2)CC1	-41
CCCCN(C)C(=O)c1nc2ccccn2c1CN1CCC[C@H]1CO	3.21
Cc1c(NS(=O)(=O)c2ccc(NC3CCCC3)c([N+](=O)[O-])c2)c(=O)n(-c2ccccc2)n1C	-19.7
